# This is a sample that favours compounds with a hit; in the whole collection about 0.92% have one here.
# RECQ1 inh – qHTS Assay for Inhibitors of RecQ-Like Dna Helicase 1 (RECQ1); ATP-dependent DNA helicase Q1 (Homo sapiens), P46063; RECQ1 DNA unwinding, red fluorescence kinetic read; Potency, µM (highest dose often 57.3 µM), usual class: inhibitors; 240,000 compounds, 0.54% hits; AID 2549, 2010; further: nearly all actives have a fitted effect of over 30% in size
# Target sequence (P46063 whole entry, looked up): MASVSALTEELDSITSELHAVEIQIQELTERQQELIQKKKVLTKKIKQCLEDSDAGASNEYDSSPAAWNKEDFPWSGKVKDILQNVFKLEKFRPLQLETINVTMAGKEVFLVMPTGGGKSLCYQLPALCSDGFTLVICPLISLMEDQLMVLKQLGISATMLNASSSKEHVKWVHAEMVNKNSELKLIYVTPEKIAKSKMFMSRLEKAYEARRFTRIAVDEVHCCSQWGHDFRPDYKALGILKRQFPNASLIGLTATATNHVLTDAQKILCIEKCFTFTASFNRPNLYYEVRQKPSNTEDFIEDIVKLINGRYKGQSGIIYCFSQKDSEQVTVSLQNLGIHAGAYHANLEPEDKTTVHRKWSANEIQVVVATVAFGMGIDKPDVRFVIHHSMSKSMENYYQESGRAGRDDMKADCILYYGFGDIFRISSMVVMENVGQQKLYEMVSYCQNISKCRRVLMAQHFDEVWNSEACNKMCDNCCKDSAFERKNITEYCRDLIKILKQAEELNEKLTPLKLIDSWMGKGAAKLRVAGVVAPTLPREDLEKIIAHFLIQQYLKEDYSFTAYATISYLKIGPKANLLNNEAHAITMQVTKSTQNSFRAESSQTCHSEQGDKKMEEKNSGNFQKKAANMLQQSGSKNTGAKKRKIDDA
#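 RECQ1T1 50 nM; forked duplex (20 bp + 30-nt ss tails) 200 nM, ATP 2 mM final; pH 8.0, 2 mM MgCl2, 2.5 ug/ml poly(dI-dC); 15 min compound preincubation; discontinuous kinetic read over 2 h at RT.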
# TDP1 inh – qHTS Assay for Inhibitors of Tyrosyl-DNA Phosphodiesterase (TDP1). recombinant TDP1, AlphaScreen DNA substrate cleavage. Potency, µM (doses to about 130 µM), hits mostly inhibitors. 350,000 compounds, 0.28% hits. AID 485290, 2010; further: nearly all actives have a fitted effect of over 40% in size
#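 Recombinant E. coli-expressed Tdp1 (1 nM) preincubated with compound 15 min at RT, then 5'-biotin/3'-phosphotyrosine-FITC DNA substrate (15 nM) added for 5 min. AlphaScreen beads (10 ug/ml) added, 10 min RT; tyrosine-FITC cleavage read as signal loss.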
# APEX1 inh – qHTS Assay for Inhibitors of the Human Apurinic/apyrimidinic Endonuclease 1 (APE1); AID 2517, 2012; DNA repair nuclease/redox regulator APEX1 (Homo sapiens), P27695; recombinant APE1, TAMRA/BHQ-2 abasic DNA cleavage fluorescence; Potency, µM (top dose mostly 65.8 µM), usual class: inhibitors; 350,000 compounds, 0.35% hits; further: nearly all actives have a fitted effect of over 55% in size
#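 APE1 at 0.75 nM preincubated 15 min at room temperature with compound. Reaction then started with 50 nM double-stranded THF-abasic substrate labelled with TAMRA/BHQ-2, and 525/598 nm fluorescence read kinetically. Activity taken as third-minus-first read difference, normalized to DMSO and NSC13755 controls.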
# BLM helicase inh – qHTS Assay for Inhibitors of Bloom's syndrome helicase (BLM). 350,000 compounds, 0.2% hits. recombinant BLM DNA unwinding, fluorescence dequenching. Potency, µM (doses to about 56.1 µM), actives largely listed as inhibitors; further: nearly all actives have a fitted effect of over 35% in size
# FEN1 inh-1 – qHTS Assay for the Inhibitors of Human Flap endonuclease 1 (FEN1); Recombinant FEN1 flap cleavage, fluorescence, 15 min; Potency, µM (doses to about 114 µM), usual class: inhibitors; 390,000 compounds, 0.35% hits; further: nearly all actives have a fitted effect of over 65% in size
#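 Read-out was taken twice, immediately and after 15 min, following addition of 50 nM substrate to 10 nM FEN1 that had sat with test compound for 15 min at room temperature. Curves came from a four-parameter Hill model.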
# FEN1 inh-2 – qHTS Assay for the Inhibitors of FEN1: Confirmatory Assay for Cherry-picked Compounds | Potency, µM, usual class: inhibitors | FEN1 flap cleavage, TAMRA/BHQ2 fluorogenic DNA substrate | shares compounds with FEN1 inh-1 | 880 compounds, 79% hits; further: nearly all actives have a fitted effect of over 60% in size
# Hits are given with their value; i = inactive; ? = inconclusive; nt = no result given; [ ] = dose if it differs, or a comment. The call rests on the fitted dose curve; in most records, active means well fitted curve in the direction sought with a large enough effect; inconclusive means small, poorly fitted or top-dose-only effect, or another doubt; inactive means no such curve, though single readings can be large; an effect the other way counts as inactive or inconclusive.
SMILES,RECQ1 inh,TDP1 inh,APEX1 inh,BLM helicase inh,FEN1 inh-1,FEN1 inh-2
O=C(O)c1cc(N2N=C(C(F)(F)F)/C(=C/C=C/c3ccco3)C2=O)ccc1Cl,i,i,i,?,3.2µM,3.8
Cc1ccccc1CN1CCc2nc(N3CCN(c4ncccn4)CC3)ncc2C1,nt,i,nt,i,?,67
Cc1cc(C)nc(NC(=O)CSc2nn(-c3ccccc3)c(=S)s2)n1,i,nt,i,i,?,?
NN1C(=O)/C(=C2/Sc3ccccc3N2CCCS(=O)(=O)O)SC1=S,nt,nt,i,i,35µM,?
CN(C)C(=S)Nc1cccc(-c2n[nH]c(=S)o2)c1,i,i,i,i,i,nt
COc1ccc(/C=C/C(=O)NC(=S)Nc2cc([N+](=O)[O-])ccc2O)cc1OC,i,i,i,i,22µM,60
COc1ccc2c(c1)cc(C(=O)N/N=C/c1c(O)c(C(=O)O)cc3ccccc13)n2C,nt,nt,i,?,?,85
COc1ccc(NC(=O)COc2ccccc2C(=O)Nc2ccccc2)cc1,nt,nt,nt,nt,i,nt
COc1cc(-c2cc(=O)c3c(O)c(OC)c(OC)c(O)c3o2)ccc1O,13µM,i,?,i,?,34
CCC1(c2ccc(OC)cc2)NC(=O)N(C)C1=O (configuration not stated),i,i,i,i,nt,nt
CCCNC(=O)c1ccc2c(=O)c(O)c(-c3cccc(Br)c3)[nH]c2c1,i,i,i,i,32µM,38
CC(=O)Nc1sc2c(c1-c1nc3ccccc3s1)CCCN(C(C)C)C2,nt,nt,nt,nt,nt,7.57
CN(C)CCNC(=O)c1cccc2nc3cccc(F)c3nc12,nt,nt,nt,nt,14µM,19
Cc1ccc(NC(=O)CN2C(=O)N/C(=C\c3cccn3-c3ccc(C(=O)NC#N)cc3)C2=O)cc1,nt,nt,nt,nt,nt,30
NC[C@H]1O[C@H](O[C@H]2[C@H](O[C@@H]3O[C@H](CO)[C@@H](O)[C@H]3O)C(O)[C@H](N)C[C@@H]2N)[C@H](N)[C@@H](O)[C@@H]1O (some centres not stated),nt,nt,i,nt,nt,nt
CCN(CC)CCCNC(=O)c1ccc(-c2nc(CN3CCc4ccccc43)c(C)o2)cc1,nt,i,nt,i,i,nt
COc1ccc(S(=O)(=O)N(CC(=O)N(C)Cc2ccccc2)c2ccc(Cl)cc2)cc1,nt,nt,nt,i,i,nt
COc1cc2c(cc1OC)C(c1oc(-c3ccc(-c4cc(Cl)ccc4Cl)o3)cc1C)=NCC2,nt,nt,nt,nt,i,nt
CC(C)(C)/C(O)=C/c1nc2ccccc2oc1=O,i,i,i,i,20µM,30
Cc1nc(-c2ccc(Cl)cc2)oc1COC(C)(C)C(=O)O,nt,i,nt,i,nt,nt
COC(=O)C1=C(C(=O)OC)[C@@H]2N(C)c3ccccc3[C@@]23C[C@@H](C(=O)OC)N(S(=O)(=O)c2ccc(C#N)cc2)C3=N1,i[11.5 µM],i[12.3 µM],i[12.4 µM],i[12.4 µM],nt,nt
COC(=O)c1cc2oc(C)cc2n1CC(=O)Nc1ccc(C(C)C)cc1,nt,i,nt,i,i,nt
Cc1ccnc(NS(=O)(=O)c2ccc(NC(=O)Cc3ccc(F)cc3)cc2)n1,nt,nt,i,i,i,nt
Cc1c(N=Nc2c(-c3ccc([N+](=O)[O-])cc3)[nH]n(C(N)=S)c2=O)cccc1[N+](=O)[O-],i,i,i,i,?,67.5
O=C(CNC(=O)c1ccc(Cl)cc1)OCc1cc(=O)n2ccsc2n1,nt,i,nt,i,i,nt
SMILES,RECQ1 inh,TDP1 inh,APEX1 inh,BLM helicase inh,FEN1 inh-1,FEN1 inh-2
Cc1cc(C)n(Cc2ccc(C(=O)N/N=C/c3ccc(-c4ccc([N+](=O)[O-])cc4)o3)o2)n1,nt,nt,2.67µM,15.8µM,56.2µM,75.7
CCN(CC)c1nn2c(=O)c(C(=O)NCc3ccccc3Br)cnc2s1,nt,i,nt,i,i,nt
Nc1c(Cl)cc(-c2[nH]c3cc(C(=O)NCCO)ccc3c(=O)c2O)cc1Cl,nt,nt,i,i,18µM,30
CCC(=O)N/C(N)=N/c1nc(C)c2cc(OC)ccc2n1,i,i,i,i,79.4µM,?
COCCNC(=O)C(=O)N/N=C/c1cccs1,i,i,i,i,?,nt
Cc1c(C(=O)N2CCN(c3ccccc3)CC2)sc2nc3n(c(=O)c12)CCC3,nt,i,i,i,i,nt
Nc1cccc2cc(S(=O)(=O)O)ccc12,nt,nt,nt,nt,8.91µM,67.5
CCCCCCCC1=CC2=C(Cl)C(=O)C(C)(OC(C)=O)C(=O)C2=CN1C (configuration not stated),i,i,i,i,nt,nt
O=c1oc2ccc(NS(=O)(=O)c3cccc4cccnc34)cc2s1,nt,nt,i[12.4 µM],i,i,nt
O=C(NC1CCS(=O)(=O)C1)c1cccs1 (configuration not stated),nt,i,i,i,i,nt
O=C(O)c1cccc(-c2ccc(/C=N/Nc3ccc([N+](=O)[O-])cc3)o2)c1,i,i,i,i,i,nt
c1ccc2c(c1)c1c(c3ccccc32)CN2CCCC2C1 (configuration not stated),nt,nt,nt,nt,17.8µM,37.9
CCCCC(=O)Nc1sc2c(c1-c1nc3ccccc3s1)CCN(C(C)C)C2,nt,nt,nt,nt,nt,33.8
CSc1nc(-c2cccs2)c(C#N)c(=O)[nH]1,i,i,i,i,i,nt
COc1cc(-c2ccc3ncnc(NCc4nc(C)cs4)c3c2)cc(OC)c1OC,nt,nt,nt,nt,nt,?
O=C(CNC(=O)C1CCCCC1)OCC(=O)c1ccc2c(c1)CCC2,nt,i,nt,nt,i,nt
Cn1nc(-c2ccc(OCC(=O)Nc3ccc(Cl)cc3)cc2)c2ccccc2c1=O,nt,nt,nt,i,?,34
Cc1cccc(C)c1-n1c(SCC(=O)Nc2ccc(F)cc2)nnc1-c1cccc([S+](=O)([O-])N2CCCC2)c1,nt,nt,i,nt,nt,nt
Cc1ccc(CNC(=O)c2sc3nc4n(c(=O)c3c2C)CCCC4)cc1,nt,i,nt,i,i,nt
COc1cc2nc(N3CCN(C(=O)[C@H]4CCCO4)CC3)nc(N)c2cc1OC,i,i,i,i,nt,nt
O=C(Nc1ccc(S(=O)(=O)O)cc1)c1ccc2c(c1)S(=O)(=O)c1ccccc1C2=O,nt,nt,nt,nt,45µM,76
Cc1ccc(NC(=O)CSc2ncc3c(n2)-c2ccccc2N(Cc2cccc(F)c2)S3(=O)=O)cc1F,nt,i,nt,i,i,nt
CN1CCC[C@H]1CCNc1ccc2c(=O)c3ccccc3n(C)c2c1,nt,nt,nt,nt,56µM,43
NC(=S)n1[nH]c(-c2ccc([N+](=O)[O-])cc2)c(N=Nc2cccc([N+](=O)[O-])c2)c1=O,i,?,?,17.8µM,44.7µM,42.6
O=C1C(=C2CCCCC2)SC(=S)N1Cc1ccco1,i,i,i,i,i,nt

# Screens as filed in PubChem BioAssay.
